Drawing on PubChem BioAssay AID493170 (National Center for Advancing Translational Sciences (NCATS), 2011), this text covers Potency for 22 molecules.

Inconclusive results are not listed. A call without a number means that no potency is given here. The source made the active and inactive calls. Calls follow the shape of the dose curve; as a rule, active = well fitted inhibition curve with a large enough effect; inconclusive = small, poorly fitted or top-dose-only effect, or effect the other way; inactive = flat fitted curve, though single readings scatter.
Potency is read from the fitted curve at half-maximal effect.

For this test, the target named is Ubiquitin carboxyl-terminal hydrolase 2 (Homo sapiens) (UniProt O75604). Briefly: Ub-rhodamine 110 based assay for inhibitors Ubiquitin-specific Protease USP2a. Also: nearly all actives have a fitted effect of over 50% in size. The settings on record: USP2a Ub-rhodamine110 cleavage, fluorescence; series mostly up to 38.3 µM. In a few lines: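 Kinetic fluorescence (485/531 nm) read each minute over 7 min after adding Ub-Rhod110 (150 nM final) to USP2a (5 nM final). The enzyme had 30 min RT exposure to compounds beforehand in Tris pH 8.0 buffer with CaCl2, CHAPS and beta-ME.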
Sequence of Ubiquitin carboxyl-terminal hydrolase 2 (Homo sapiens) (O75604 whole entry, looked up): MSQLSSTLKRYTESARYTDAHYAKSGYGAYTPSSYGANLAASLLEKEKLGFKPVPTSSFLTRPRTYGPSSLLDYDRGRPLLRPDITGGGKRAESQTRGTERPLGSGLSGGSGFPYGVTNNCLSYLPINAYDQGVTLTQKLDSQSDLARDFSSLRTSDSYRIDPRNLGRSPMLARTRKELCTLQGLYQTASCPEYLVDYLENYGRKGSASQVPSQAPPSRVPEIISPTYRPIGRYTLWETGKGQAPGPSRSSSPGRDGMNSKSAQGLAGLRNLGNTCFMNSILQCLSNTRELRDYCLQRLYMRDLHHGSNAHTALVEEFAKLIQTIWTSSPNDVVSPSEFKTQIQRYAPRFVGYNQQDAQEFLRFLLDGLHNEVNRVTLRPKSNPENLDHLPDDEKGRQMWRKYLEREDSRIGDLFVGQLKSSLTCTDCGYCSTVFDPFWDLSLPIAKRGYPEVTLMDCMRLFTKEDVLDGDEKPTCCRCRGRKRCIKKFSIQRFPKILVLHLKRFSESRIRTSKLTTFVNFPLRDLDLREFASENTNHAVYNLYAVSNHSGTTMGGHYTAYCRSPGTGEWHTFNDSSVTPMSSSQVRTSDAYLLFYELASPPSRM
For the molecule `O/N=C/c1ccccc1OCc1ccccc1F`, the Potency entry is “inactive”. In the case of `O=C(NN=Cc1ccc(N2CCOCC2)s1)c1ccc([N+](=O)[O-])cc1` it was “inactive”; in that of `O=C(Nc1ccc(N2CCCC2)cc1)C(c1ccccc1)c1ccccc1`, “inactive”. Under `CC(C)c1ccc(NC(=O)C(c2ccc3c(c2)OCO3)N2CCCCC2)cc1` (configuration not stated) stands “inactive”; under `CCOc1ccc(NC(=O)N(CCCN2CCOCC2)Cc2cccnc2)cc1`, “inactive”. Under `O=C(Nc1ccccc1)c1cc(Cl)nc2ccccc12` stands “inactive”; under `Cc1cc(N2CCOCC2)nc(SCC(=O)c2ccc(Cl)cc2)n1`, “inactive”. Turning to `CC(C)(C)NC(=O)CSc1nc(O)cc(=O)n1-c1ccccc1F`, the Potency result is “inactive”. Under `Cc1ccc2[nH]c(=O)c(COC(=O)c3ccccn3)cc2c1` stands “inactive”. Under `Cc1ccc(C)n1-c1cc(S(=O)(=O)N2CCOCC2)ccc1N1CCCC1` stands “inactive”; under `Cc1c(N=C/C=C2\N(C)c3ccccc3C2(C)C)c(=O)n(-c2ccccc2)n1C`, “inactive”.

Regarding `CCOc1ccc(Cn2nnc(C(=O)NCc3ccccc3)c2N)cc1`, the Potency result was “inactive”. Under `O=C(N/N=C/c1ccc(-c2ccc(S(=O)(=O)Nc3ncccn3)cc2)o1)c1cc2ccccc2cc1O` stands 4.47 µM (active); under `Cc1ccccc1OCc1nc2ccccc2c(=O)n1N`, “inactive”; under `COc1cc2cc(CN(CCN3CCCC3)C(=O)Nc3ccc(F)cc3)c(=O)[nH]c2cc1OC`, “inactive”. In the case of `C#CCOCCOCCOCCNc1nc(N2CCN(C(=O)CCCCCCCCCCNC(=O)[C@H]([C@@H](C)CC)n3cc(CCCCCN)nn3)CC2)nc(N2CCN(C(=O)CCCCCCCCCCNC(=O)[C@H](CCCCN)n3cc(CCCC(=O)O)nn3)CC2)n1` it was “inactive”. In the case of `NC(=O)C[C@@H]1N[C@]2(C(=O)Nc3ccccc32)[C@@H]2C(=O)N(c3cc(C(F)(F)F)ccc3Cl)C(=O)[C@H]12` it was “inactive”; in that of `CCOC(=O)c1ccc(NC(=O)C2=C(C)Nc3nc(CCCO)nn3C2c2cccc(C)c2)cc1` (configuration not stated), “inactive”; in that of `O=C(Nc1ccc(Nc2ccncc2)cc1)c1ccc(Nc2ccnc3ccc([N+](=O)[O-])cc23)cc1`, 7.08 µM (active).

Turning to `O=C(NC1CCCC1)C1C2C=CC(C2)C1C(=O)N1CCOCC1` (configuration not stated), the Potency result was “inactive”.

For `Cc1nc(N(C)C)c2sc(=S)n(C)c2n1`, the Potency result was “inactive”. Turning to `Cc1ccc(C2=[N+]([O-])C(C)N(O)C2(C)C)o1` (configuration not stated), the Potency result is “inactive”.
